Measurements from PubChem BioAssay (EPA / NIEHS).
Results filed as inconclusive are left out. The source made the active and inactive calls. Rule for the calls, unless noted: active = hit-call score of the fitted dose curve at least 0.9, where 1 is the maximum; inactive = score below 0.9.

How the values were obtained:
[1] = biological target: Retinoic acid receptor RXR-alpha (Homo sapiens) (UniProt P19793); assay: ATG_RXRa_TRANS: Attagene TRANS-FACTORIAL HepG2 Assay for human Retinoid X Receptor alpha (RXRa) (AID 2283012; active = hit-call score of the fitted dose curve at least 0.9, where 1 is the maximum)
Summary of the method: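 TRANS format reporting activity of exogenous RXRa-Gal4 chimera in transiently transfected HepG2, 24 h exposure. Reporter transcripts quantified by RT-PCR with capillary electrophoresis, with gain of signal scored relative to DMSO.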

[2] = read-out: E-selectin (Homo sapiens) (UniProt P16581); assay: BSK_3C_Eselectin: BioMAP Diversity Plus: 3C Assay for Eselectin Biomarker Activity (AID 2283015); details: primary human endothelial cells (HUVEC); actives raise or lower the signal
Summary of the method: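 Primary human umbilical vein endothelial cells (3C system), read 24 h after compound addition; E-selectin measured by ELISA. Bidirectional curve fitting against DMSO baseline; cytotoxicity by parallel SRB total-protein staining.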

[3] = read-out: Interleukin-1 alpha (IL1a), IL1A (gene 3552); assay: BSK_BE3C_IL1a: BioMAP Diversity Plus: BE3C Assay for Interleukin-1 alpha (IL1a) Biomarker Activity (AID 2283016); details: primary human bronchial epithelial cells; actives raise or lower the signal
Summary of the method: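 IL-1a measured by ELISA after 24 h treatment of human primary bronchial epithelial cells, with gain or loss of signal fitted versus DMSO. Parallel cultures stained with SRB gauge overt cytotoxicity.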

[4] = read-out: Monocyte Chemoattractant Protein-1 (MCP1), CCL2 (gene 6347); assay: BSK_4H_MCP1: BioMAP Diversity Plus: 4H Assay for Monocyte Chemoattractant Protein-1 (MCP1) Biomarker Activity (AID 2283018); details: primary human endothelial cells (HUVEC); actives raise or lower the signal
Summary of the method: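 ELISA of MCP-1 (CCL2) 24 h after chemical dosing of HUVEC in the BioMAP 4H system. Gain or loss versus DMSO fitted; parallel SRB staining (560 nm) tracked overt cytotoxicity.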

[5] = read-out: Human Leukocyte Antigen - DR isotype (HLADR), HLA-DRA (gene 3122); assay: BSK_3C_HLADR: BioMAP Diversity Plus: 3C Assay for Human Leukocyte Antigen - DR isotype (HLADR) Biomarker Activity (AID 2283019); details: primary human endothelial cells (HUVEC); actives raise or lower the signal
Summary of the method: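 HUVEC monoculture, HLA-DR measured by ELISA 24 h after chemical dosing. Fitted bidirectionally against DMSO baseline; parallel SRB staining assessed cytotoxicity, with 3C proliferation read by SRB at 48 h.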

[6] = read-out: Interleukin-8 (IL8), CXCL8 (gene 3576); assay: BSK_3C_IL8: BioMAP Diversity Plus: 3C Assay for Interleukin-8 (IL8) Biomarker Activity (AID 2283020); details: primary human endothelial cells (HUVEC); actives raise or lower the signal
Summary of the method: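 IL-8 was measured by ELISA in HUVEC cultures 24 h after chemical dosing, with gain or loss of signal fitted relative to DMSO. Parallel SRB total-protein staining tracked overt cytotoxicity.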

[7] = read-out: Monokine induced gamma interferon (MIG), CXCL9 (gene 4283); assay: BSK_3C_MIG: BioMAP Diversity Plus: 3C Assay for Monokine induced gamma interferon (MIG) Biomarker Activity (AID 2283021); details: primary human endothelial cells (HUVEC); actives raise or lower the signal;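 for AC50: MIG protein level measured by immunoassay in the treated endothelial cultures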
Summary of the method: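 ELISA measurement of MIG in human umbilical vein endothelial cells 24 h after treatment. Cytotoxicity tracked by SRB staining in parallel cultures; gain or loss of signal fitted relative to DMSO.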

[8] = biological target: human Vitamin D Receptor (VDR), VDR (gene 7421) (UniProt P11473); assay: ATG_VDR_TRANS: Attagene TRANS-FACTORIAL HepG2 Assay for human Vitamin D Receptor (VDR) (AID 2283022; active = hit-call score of the fitted dose curve at least 0.9, where 1 is the maximum)
Summary of the method: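 HepG2 cells were transiently transfected with GAL4-UAS reporter units and a chimeric VDR-Gal4 construct, then dosed for 24 hours. Reporter mRNA was quantified by RT-PCR, fluorescent labeling, HpaI digestion and capillary electrophoresis; gain of signal analysed vs DMSO.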

[9] = BSK_3C_SRB: Viability Assessment in the BioMAP Diversity Plus: 3C Assay (AID 2283023); details: primary human endothelial cells (HUVEC);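 note: fitted both ways against DMSO so a hit may be signal rise or drop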
Summary of the method: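 Human umbilical vein endothelial cells in the 3C system, treated 24 h. Total protein measured by 0.1% sulforhodamine B staining after 10% TCA fixation, read at 560 nm; bidirectional fit versus DMSO.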

[10] = read-out: Matrix Metallopeptidase 1 (MMP1), MMP1 (gene 4312); assay: BSK_BE3C_MMP1: BioMAP Diversity Plus: BE3C Assay for Matrix Metallopeptidase 1 (MMP1) Biomarker Activity (AID 2283024); details: primary human bronchial epithelial cells; actives raise or lower the signal
Summary of the method: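 ELISA measurement of MMP-1 after 24 h compound exposure of primary human bronchial epithelial cells. Changes in either direction fitted relative to DMSO; parallel SRB staining checked overt cytotoxicity.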

[11] = BSK_3C_Vis: BioMAP Diversity Plus: 3C Assay for Morphology Visualization (AID 2283025); details: primary human endothelial cells (HUVEC);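 note: fitted both ways so gain or loss versus DMSO counts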;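 for AC50: light microscopy image of cell morphology used as background control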
Summary of the method: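 Light-microscopy visualization of HUVEC cultures at 24 h post-treatment, with DMSO as baseline for bidirectional fitting.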

[12] = read-out: Pselectin, SELP (gene 6403); assay: BSK_4H_Pselectin: BioMAP Diversity Plus: 4H Assay for Pselectin Biomarker Activity (AID 2283026); details: primary human endothelial cells (HUVEC); actives raise or lower the signal
Summary of the method: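 ELISA of surface P-selectin on HUVEC, 24 h after dosing, with parallel SRB staining (0.1% after 10% TCA fixation, 560 nm) for overt cytotoxicity. Activity fitted in both directions relative to DMSO.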

[13] = BSK_BE3C_SRB: Viability Assessment in the BioMAP Diversity Plus: BE3C Assay (AID 2283028); details: primary human bronchial epithelial cells;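 for AC50: fitted both ways so AC50 may mark signal gain or loss versus DMSO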
Summary of the method: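 Human bronchial epithelial primary cells in confluent culture, 24 h after chemical dosing; total protein by 0.1% SRB staining after 10% TCA fixation, read at 560 nm. Bidirectional fitting versus DMSO baseline.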

[14] = read-out: Thrombomodulin, THBD (gene 7056); assay: BSK_3C_Thrombomodulin: BioMAP Diversity Plus: 3C Assay for Thrombomodulin Biomarker Activity (AID 2283029); details: primary human endothelial cells (HUVEC); actives raise or lower the signal
Summary of the method: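 ELISA measurement of thrombomodulin on HUVEC surface 24 h after chemical dosing; activity fitted in both directions relative to DMSO vehicle.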

[15] = read-out: Urokinase-type plasminogen activator receptor (uPAR), PLAUR (gene 5329); assay: BSK_4H_uPAR: BioMAP Diversity Plus: 4H Assay for Urokinase-type plasminogen activator receptor (uPAR) Biomarker Activity (AID 2283030); details: primary human endothelial cells (HUVEC); actives raise or lower the signal
Summary of the method: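 Human umbilical vein endothelial cells in the 4H system, 24 h after chemical dosing. Cell-surface uPAR measured by ELISA, fitted in both directions versus DMSO; cytotoxicity checked by SRB total protein in parallel cultures.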

[16] = biological target: human Thyroid Receptor alpha (THRa1), THRA (gene 7067) (UniProt P10827); assay: ATG_THRa1_TRANS: Attagene TRANS-FACTORIAL HepG2 Assay for human Thyroid Receptor alpha (THRa1) (AID 2283014; active = hit-call score of the fitted dose curve at least 0.9, where 1 is the maximum)
Summary of the method: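 HepG2 cells transiently transfected with chimeric NR-Gal4 and GAL4-UAS reporter units, dosed 24 h. Reporter mRNA quantified by RT-PCR, fluorescent labeling, HpaI digestion and capillary electrophoresis; gain-of-signal fit versus DMSO.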

[17] = biological target: human Retinoid X Receptor beta (RXRb), RXRB (gene 6257) (UniProt P28702); assay: ATG_RXRb_TRANS: Attagene TRANS-FACTORIAL HepG2 Assay for human Retinoid X Receptor beta (RXRb) (AID 2283013; active = hit-call score of the fitted dose curve at least 0.9, where 1 is the maximum)
Summary of the method: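 Readout is reporter transcript induction after 24 h dosing. It is measured by RT-PCR of total RNA followed by fluorescent capillary electrophoresis. HepG2 liver cells carry transfected multiple reporter units driven by an exogenous RXRb-Gal4 fusion; activity is relative to DMSO.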

Measured: AC50

Chain of E-selectin (Homo sapiens) (P16581 whole entry, looked up): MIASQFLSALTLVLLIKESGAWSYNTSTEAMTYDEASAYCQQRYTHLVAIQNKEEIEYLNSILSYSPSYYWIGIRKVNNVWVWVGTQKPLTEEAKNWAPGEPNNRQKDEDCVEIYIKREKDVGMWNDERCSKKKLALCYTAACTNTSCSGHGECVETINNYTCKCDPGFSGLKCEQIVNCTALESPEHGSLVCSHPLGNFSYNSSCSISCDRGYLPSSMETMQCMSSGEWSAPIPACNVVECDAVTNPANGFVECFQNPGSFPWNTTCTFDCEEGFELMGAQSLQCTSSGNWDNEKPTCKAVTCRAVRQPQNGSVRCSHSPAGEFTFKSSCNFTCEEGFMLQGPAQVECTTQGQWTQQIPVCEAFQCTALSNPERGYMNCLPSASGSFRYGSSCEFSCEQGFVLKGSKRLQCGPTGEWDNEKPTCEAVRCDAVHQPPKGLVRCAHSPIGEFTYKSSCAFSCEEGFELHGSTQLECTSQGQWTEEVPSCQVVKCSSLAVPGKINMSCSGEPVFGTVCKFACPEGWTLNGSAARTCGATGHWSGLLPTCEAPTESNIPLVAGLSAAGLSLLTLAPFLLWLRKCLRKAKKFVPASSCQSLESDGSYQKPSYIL
Chain of Retinoic acid receptor RXR-alpha (Homo sapiens) (P19793 whole entry, looked up, the tested form may be a part): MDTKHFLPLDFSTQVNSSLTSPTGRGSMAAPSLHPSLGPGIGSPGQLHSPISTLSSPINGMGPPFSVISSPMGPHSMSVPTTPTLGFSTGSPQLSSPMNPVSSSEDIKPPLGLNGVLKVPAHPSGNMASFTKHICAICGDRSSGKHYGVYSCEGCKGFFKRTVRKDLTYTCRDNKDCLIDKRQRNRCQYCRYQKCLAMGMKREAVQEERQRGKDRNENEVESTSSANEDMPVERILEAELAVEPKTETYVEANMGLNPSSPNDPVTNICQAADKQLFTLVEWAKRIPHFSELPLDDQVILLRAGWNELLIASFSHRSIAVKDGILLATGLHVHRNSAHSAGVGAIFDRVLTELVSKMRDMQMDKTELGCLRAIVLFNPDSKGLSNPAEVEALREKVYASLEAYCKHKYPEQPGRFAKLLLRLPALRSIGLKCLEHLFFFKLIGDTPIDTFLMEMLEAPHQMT
Chain of human Vitamin D Receptor (VDR), VDR (gene 7421) (P11473 whole entry, looked up, the tested form may be a part): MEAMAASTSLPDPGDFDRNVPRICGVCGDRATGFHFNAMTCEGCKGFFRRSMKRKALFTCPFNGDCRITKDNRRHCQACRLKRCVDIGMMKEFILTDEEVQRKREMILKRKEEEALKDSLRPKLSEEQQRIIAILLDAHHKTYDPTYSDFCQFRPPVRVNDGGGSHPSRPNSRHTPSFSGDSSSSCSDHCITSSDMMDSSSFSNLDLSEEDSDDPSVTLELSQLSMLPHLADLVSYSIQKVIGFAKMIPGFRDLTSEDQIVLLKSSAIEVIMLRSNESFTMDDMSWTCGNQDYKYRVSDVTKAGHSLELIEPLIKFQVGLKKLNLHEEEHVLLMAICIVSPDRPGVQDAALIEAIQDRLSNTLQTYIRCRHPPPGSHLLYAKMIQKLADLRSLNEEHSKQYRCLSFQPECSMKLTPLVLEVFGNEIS
Chain of human Thyroid Receptor alpha (THRa1), THRA (gene 7067) (P10827 whole entry, looked up, the tested form may be a part): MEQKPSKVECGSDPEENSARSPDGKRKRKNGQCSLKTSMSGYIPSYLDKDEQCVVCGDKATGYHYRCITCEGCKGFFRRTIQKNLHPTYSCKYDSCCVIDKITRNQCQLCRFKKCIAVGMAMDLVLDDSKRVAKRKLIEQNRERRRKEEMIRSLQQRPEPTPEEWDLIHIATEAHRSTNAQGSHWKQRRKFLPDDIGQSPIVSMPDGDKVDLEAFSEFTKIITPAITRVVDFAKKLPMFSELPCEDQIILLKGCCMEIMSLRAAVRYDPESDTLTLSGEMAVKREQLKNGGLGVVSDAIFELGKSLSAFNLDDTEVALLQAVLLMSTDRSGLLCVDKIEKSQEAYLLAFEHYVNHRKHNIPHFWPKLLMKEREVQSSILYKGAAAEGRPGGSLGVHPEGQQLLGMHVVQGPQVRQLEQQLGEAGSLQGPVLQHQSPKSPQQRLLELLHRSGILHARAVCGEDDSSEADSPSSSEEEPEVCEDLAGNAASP
Chain of human Retinoid X Receptor beta (RXRb), RXRB (gene 6257) (P28702 whole entry, looked up, the tested form may be a part): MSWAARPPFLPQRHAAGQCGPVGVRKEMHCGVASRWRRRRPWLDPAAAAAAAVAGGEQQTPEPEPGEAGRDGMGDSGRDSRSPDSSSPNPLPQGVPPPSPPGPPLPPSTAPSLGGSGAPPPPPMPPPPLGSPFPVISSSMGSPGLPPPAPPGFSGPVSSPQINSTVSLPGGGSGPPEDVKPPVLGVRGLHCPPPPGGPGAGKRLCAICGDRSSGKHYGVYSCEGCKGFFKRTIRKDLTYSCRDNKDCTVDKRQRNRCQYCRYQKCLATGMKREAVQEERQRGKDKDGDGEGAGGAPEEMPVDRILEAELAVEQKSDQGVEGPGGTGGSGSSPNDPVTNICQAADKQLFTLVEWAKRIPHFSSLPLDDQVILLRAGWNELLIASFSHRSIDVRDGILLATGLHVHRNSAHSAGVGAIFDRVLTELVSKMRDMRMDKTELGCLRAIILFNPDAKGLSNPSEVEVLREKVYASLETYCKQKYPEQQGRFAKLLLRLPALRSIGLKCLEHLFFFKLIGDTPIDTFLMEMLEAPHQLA

CN(C)C(=O)Nc1ccc(Oc2ccc(Cl)cc2)cc1
active: [2] 20 µM | [3] 3.97 µM | [4] 12.1 µM
not listed: [16] | [17]
inactive: all other assays above

CCCCCCCCN1CCCC1=O
inactive: [1] | [16] | [8]

O=C1OC(=O)c2c(Cl)c(Cl)c(Cl)c(Cl)c21
inactive: [1] | [16]

CC(C)(C)CC(C)(C)c1ccc(OCCOCC[N+](C)(C)Cc2ccccc2)cc1
active: [2] 6.62 µM | [3] 7.26 µM | [4] 3.9 µM | [5] 5 µM | [6] 5 µM | [7] 8.17 µM | [9] 4.62 µM | [10] 6.86 µM | [11] 9.69 µM | [12] 5 µM | [13] 8.4 µM | [15] 4.64 µM
inactive: [1] | [16] | [8] | [14]

OCC(O)c1ccccc1 (stereo not drawn)
inactive: [1] | [16] | [8]

CC(=O)CC(=O)Nc1ccccc1
inactive: [1] | [16]

CCC(Cl)C(Cl)C(Cl)CC(Cl)C(Cl)C(C)Cl (stereo not drawn)
inactive: [1] | [16] | [8]

Cc1ccc2c(c1)C(=O)OC2=O
inactive: [1] | [17] | [8]

C#CC(C)(O)CC(C)C (stereo not drawn)
inactive: [1] | [16] | [8]

Cc1ncc[nH]1
inactive: [1] | [16]

CCCCSCCCC
inactive: [1] | [16]

c1ccc2[nH]cnc2c1
inactive: [1] | [16]

COc1ccc(CCN2CCC(Nc3nc4ccccc4n3Cc3ccc(F)cc3)CC2)cc1
active: [2] 5 µM | [4] 0.992 µM | [5] 6.77 µM | [6] 2.66 µM | [9] 2.41 µM | [11] 0.743 µM | [15] 0.992 µM
not listed: [16] | [17]
inactive: all other assays above

C[C@H]1C[C@@H](O)CC(C)(C)C1
inactive: [1] | [16] | [8]

CCCOC(=O)c1c(Cl)c(Cl)c(Cl)c(Cl)c1C(=O)OCCC
inactive: [1] | [8]
active: [17] 10.6 µM

CCCCN(CCCC)C(=O)N(CCCC)CCCC
inactive: [1] | [16] | [8] | [14]
active: [2] 6.65 µM | [3] 8.05 µM | [4] 6.41 µM | [5] 6.8 µM | [6] 4.98 µM | [7] 12.5 µM | [9] 7.99 µM | [10] 20 µM | [11] 2.98 µM | [12] 12.2 µM | [13] 7.45 µM | [15] 7.82 µM
